Assay outcomes (PubChem BioAssay)
JMJD2A Tudor: inhibitors of human JMJD2A Tudor domain. O75164. AlphaScreen JMJD2A-Tudor / H3K4me3 peptide binding. Potency, µM (doses to about 114 µM), for inactives: top-dose activity change, negative = inhibition, hits mostly inhibitors. 390,000 compounds, 4.4% hits. AID 504339; also: potency is read from the fitted curve at half-maximal effect; % is scaled to controls: 0 for no effect and ±100 for the full control effect; nearly all actives have a fitted effect of over 50% in size
CtBP-E1A blk: blocks the CtBP interaction with E1A. AlphaScreen GST-E1A/His-CtBP binding, 1536-well; active compounds read low. activity change, % (concentration not given with the values). 340,000 compounds, 0.49% hits; in the data active = activity change below about -65%; inconclusive = mostly about -30% to -63%; also: % is scaled to controls: 0 for no effect and ±100 for the full control effect
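In 5 uL wells, 23 nL compound meets equimolar GST-E1A and His-CtBP (5X stock 125 nM each) for 2 h, 37 °C. Beads (5X, 50 ug/mL) then 1 h, 37 °C, dark.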
HP1b chromo inh: inhibitors of HP1-beta chromodomain binding to methylated histone tails; 390,000 compounds, 0.56% hits; P83916; AlphaScreen HP1-beta / biotin-H3K9me3 peptide binding; Potency, µM (doses to about 114 µM), for the others: at the top dose activity change, negative = inhibition, hits mostly inhibitors; also: potency is read from the fitted curve at half-maximal effect; nearly all actives have a fitted effect of over 70% in size
Target sequence (P83916 whole entry, looked up): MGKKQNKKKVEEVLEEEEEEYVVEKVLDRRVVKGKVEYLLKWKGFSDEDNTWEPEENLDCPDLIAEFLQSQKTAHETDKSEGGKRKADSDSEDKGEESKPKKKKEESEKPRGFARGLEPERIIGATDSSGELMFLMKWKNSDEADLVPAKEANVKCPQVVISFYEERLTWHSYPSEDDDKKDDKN
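HP1-beta protein (50 nM final) preincubated 30 min at room temperature with biotinylated H3(1-18)K9me3 peptide (50 nM) in PBS pH 7.4, 0.01% Tween-20, then compound added for 30 min. AlphaScreen streptavidin donor/nickel chelate acceptor beads (10 ug/mL final), 30 min dark, luminescence read.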
G9a block: G9a (human) methyltransferase inhibition; G9a H3K9 monomethylation, AlphaScreen, 2 h; Potency, µM (doses to about 102 µM), for the others: top-dose activity, negative = inhibition, most hits filed as inhibitors; 350,000 compounds, 8.8% hits; AID 504332; Q96KQ7; also: potency is read from the fitted curve at half-maximal effect; % is scaled to controls: 0 for no effect and ±100 for the full control effect; nearly all actives have a fitted effect of over 75% in size
Target sequence (Q96KQ7 913-1193 limits assumed): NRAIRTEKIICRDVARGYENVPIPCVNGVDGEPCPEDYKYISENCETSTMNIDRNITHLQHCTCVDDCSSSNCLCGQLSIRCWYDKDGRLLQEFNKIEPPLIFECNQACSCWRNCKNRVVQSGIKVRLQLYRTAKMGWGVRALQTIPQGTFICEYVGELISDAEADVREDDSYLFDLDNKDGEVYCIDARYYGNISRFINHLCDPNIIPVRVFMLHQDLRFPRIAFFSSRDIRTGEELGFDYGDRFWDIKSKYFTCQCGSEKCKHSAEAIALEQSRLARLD
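Chemiluminescent proximity detection of H3K9 monomethylation, read after 10 min bead incubation in the dark. Reaction: 20 nM G9a, 500 nM biotin-H3K9 peptide, 20 uM SAM cofactor, 2 h, room temperature, following 15 min enzyme-compound preincubation.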
BAZ2B block: inhibitors of human BAZ2B bromodomain. Potency, µM (top dose mostly 114 µM), for the others: top-dose activity change, negative = inhibition, actives largely listed as inhibitors. AlphaScreen BAZ2B-H3K14Ac peptide displacement. 360,000 compounds, 4.4% hits. AID 504333. Q9UIF8; also: potency is read from the fitted curve at half-maximal effect; % is scaled to controls: 0 for no effect and ±100 for the full control effect; nearly all actives have a fitted effect of over 60% in size
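Protein-peptide AlphaScreen: BAZ2B 50 nM, b-H3K14Ac 50 nM, 1x PBS pH 7.4 + 0.01% Tween-20. Preincubation 30 min RT; cpd 30 min RT (top 110 uM); beads 20 min RT, light-protected.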
Six1-Eya2 inh: blocks human Six1 binding to Eya2; 360,000 compounds, 0.56% hits; Q15475+O00167; activity change, % (no concentration beside the values); AlphaScreen GST-Six1/His-Eya2 binding, biochemical; active compounds read low; in the data active = activity change below about -65%; inconclusive = mostly about -30% to -63%; also: % is scaled to controls: 0 for no effect and ±100 for the full control effect
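AlphaScreen luminescence read after one hour at 37 °C in darkness. Pin-transferred compounds met GST-Six1 and His-Eya2 protein (5X stock 250 nM/500 nM) plus glutathione donor and Ni-chelate acceptor beads (5X, 50 ug/mL).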
An asterisk follows results filed as active; ? = inconclusive; . = no result shown; [ ] = remark or other dose. Rows were chosen to be rich in hits. Some 10% of all compounds tested hit in one or more screens of this group. Unless noted, calls follow the shape of the dose curve; as a rule, active = well fitted inhibition curve with a large enough effect; inconclusive = small, poorly fitted or top-dose-only effect; inactive = no such curve, though single readings can be large or run the other way.

SMILES	JMJD2A Tudor	CtBP-E1A blk	HP1b chromo inh	G9a block	BAZ2B block	Six1-Eya2 inh
CCCCCn1c2c(c(=N)c3ccccc31)CCC2	?	1.8	11.8%	50.1µM*	-15.3%	1.8
Cn1cc[nH]c1=S	?	0.9	16.0%	44.7µM*	-22.7%	1.1
Cc1cc(OCc2n[nH]c(=S)n2-c2ccccc2)ccc1Cl	?	9.5	7.7%	.	-7.4%	-2.6
Cc1cc(SCC(=O)c2ccc(Cl)cc2)nc(=O)[nH]1	?	-19.1	-17.6%	?	-26.6%	-3.3
CC(C)(C)c1ccc(S(=O)(=O)N2CCN(C(=O)C3=COCCO3)CC2)cc1	-1.3%	0.0	59.2%	16.6%[12.7 µM]	-2.6%	18.9
N#Cc1nc(COc2ccc(F)cc2)oc1NCCCn1ccnc1	?	-2.6	-9.8%	-8.4%[12.7 µM]	-35.0%	-4.3
Cc1cc2n(n1)CCC(=O)N2Cc1ccc(C(=O)Nc2cc(Cl)ccc2C)cc1	6.9%	.	32.6%	-6.9%[59 µM]	-10.5%	.
Cc1ccc(CN2C(=O)N/C(=C\c3ccc(-c4ccc(C(=O)O)cc4C)o3)C2=O)cc1	?	11.2	-21.0%	39.8µM*	39.8µM*	-7.9
COc1c(C=O)cc2c3c1CCCN3CCC2	-19.7%	-2.2	4.9%	0.8%	-9.9%	-6.7
O=S(=O)(c1ccc(F)cc1)N1CCC(c2nc3ccccc3[nH]2)CC1	-3.5%	-0.2	41.2%	3.0%	-18.3%	-22.2
COc1ccc(NC(=O)CN2CCN(S(=O)(=O)c3cccs3)CC2)cc1Cl	-10.4%	14.8	62.0%	7.3%[12.7 µM]	-1.2%	-3.2
O=C(CNC(=O)c1ccc(Cl)cc1)OC(C(=O)Nc1cc(C(F)(F)F)ccc1Cl)c1ccccc1 (stereo not drawn)	-7.5%	.	.	.	.	.
CSc1ccc(CN2C(=O)NC3(CCCCC3)C2=O)cc1	-17.4%	8.5	2.3%	-17.8%	-20.0%	5.7
COC(=O)c1sccc1NC(=O)C1CCCCC1C(=O)O (stereo not drawn)	-12.1%	.	32.1%	-2.2%	-0.1%	9.2
COC(=O)[C@H]1[C@H]2C[C@@H]3c4[nH]c5cc(OC)ccc5c4CCN3C[C@H]2C[C@@H](OC(=O)c2ccc(N)cc2)[C@@H]1OC	?	-1.4	-14.8%	?	39.8µM*	?
CC1CCN(S(=O)(=O)c2ccc3c(c2)CCC(=O)N3CC(=O)Nc2cccc(C#N)c2)CC1	-32.1%	.	-20.5%	3.0%[12.7 µM]	50.1µM*	.
C=CCN(C(=O)CSC1=NC(=O)CN1C(C)=O)c1nc(C)c(-c2ccccc2)s1	?	0.0	7.7%	39.8µM*	35.5µM*	-3.3
CC1=[N+](C)c2ccc3ccccc3c2C1(C)C	?	-17.2	-5.0%	8.91µM*	50.1µM*	-25.9
N#CC1=C(N)NC(SCc2ccccc2)=C(C#N)C12CCCC2	?	-8.9	7.1%	79.4µM*	-35.4%	-9.0
Cn1cccc1Cc1nnc(SCC(=O)Nc2ccccc2F)n1-c1ccc(F)cc1	-28.9%	-4.4	17.8%	44.7µM*	?	-7.4
CCOc1[nH]n(-c2ccccc2)c(=O)c1C=Nc1ccc(Cl)cc1	?	-12.7	-31.2%	-43.5%[12.7 µM]	?	-10.3
Cn1c(Cc2ccccc2)nnc1SCC(=O)N1CCCCC1	-12.2%	0.9	27.2%	0.5%[59 µM]	4.5%	3.3
COCCCN1C(=O)C(O)=C(C(=O)c2ccco2)C1c1ccccc1 (stereo not drawn)	50.1µM*	0.6	10.7%	10.4%[12.7 µM]	?	-5.1
Cc1cc(C)c[n+](CC(=O)c2ccc(C)c([N+](=O)[O-])c2)c1	-4.6%	-16.2	37.7%	.	-6.6%	2.9
Cc1ccc(CNC(=O)Cn2ccn(-c3ccc(F)cc3)c(=O)c2=O)cc1	-7.9%	.	11.9%	-0.7%[59 µM]	-10.9%	.
SMILES	JMJD2A Tudor	CtBP-E1A blk	HP1b chromo inh	G9a block	BAZ2B block	Six1-Eya2 inh
CCn1c(SCC(=O)Nc2nccs2)nnc1C1CC1	-15.1%	-12.7	28.9%	.	4.7%	2.8
O=C(O)C1(C(=O)O)CCC1	-13.7%	1.4	11.4%	.	0.1%	7.4
O=C(Nc1nnc(-c2ccc(Br)cc2)o1)c1ccco1	?	-7.5	43.9%	-22.6%	79.4µM*	-13.8
Cc1cc[n+](-c2ccccc2)c2ccccc12	-23.4%	1.7	39.4%	25.1µM*	-34.3%	1.7
COc1ccccc1N(C)S(=O)(=O)c1ccc(C(=O)Nc2ccc(N3CCOCC3)cc2)cc1	?	?	0.2%	39.8µM*	?	-20.3
COc1ccc(-c2cc(C(=O)N3CCN(c4ccccc4OC)CC3)no2)cc1OC	?	-7.4	2.1%	6.3%[59 µM]	79.4µM*	30.2
CCOc1ccc2nc(SCC(=O)NCC3CCCO3)sc2c1 (stereo not drawn)	-15.2%	-0.4	-22.4%	.	.	8.8
CCOc1ccc(C=NNc2ccc(S(=O)(=O)Nc3ccccc3C(=O)O)cc2[N+](=O)[O-])cc1OC	20µM*	-3.0	?	.	.	-12.0
CCOC(=O)c1ccccc1NC(=O)CSc1cc(C)[nH]c(=O)n1	-0.6%	.	27.1%	-2.6%[59 µM]	0.3%	.
CCc1nc2c(OCc3ccc(C(F)(F)F)cc3)cccn2c1N(C=O)Cc1ccc(OC)cc1	.	-7.4	.	.	.	-7.4
c1ccc(Nc2cc(-c3ccoc3)ncn2)cc1	.	.	.	-14.9%[0.501 µM]	.	.
Cc1c(N2C(=O)/C(=C/c3ccccc3)SC2=S)c(=O)n(-c2ccccc2)n1C	-22.4%	-14.2	-5.9%	21.3%[0.501 µM]	-36.6%	2.4
COCCNC(=S)N1CCC(c2nc(-c3ccc(N(C)C)cc3)no2)CC1	?	-11.8	-33.0%	?	56.2µM*	-14.4
CN(C)c1ccc(C(=O)OCC#CCSc2nnc(-c3cccc4ccccc34)o2)cc1	-7.8%	.	6.1%	1.5%[12.7 µM]	10.9%	.
CCN(CC)CCn1c2ccccc2c2cnc(N)c(C#N)c21	-20.7%	-4.7	8.1%	35.5µM*	9.5%	-2.2
CSc1oc(-c2ccco2)nc1S(=O)(=O)c1ccc(F)cc1	-25.0%	-6.3	26.0%	?	6.2%	-0.1
Clc1ccc(OCCOCCNCc2ccccc2)cc1Cl	25.1µM*	.	-14.3%	.	?	4.2
CCCC(=O)Nc1cccc(OCc2cc(=O)n3cccc(C)c3n2)c1	-6.8%	.	2.1%[57 µM]	-2.9%[59 µM]	-3.1%	.
COC(=O)c1c(NC(=O)C(=O)N2CCCC2)sc2c1CC(C)(C)OC2	-5.3%	11.8	64.6%	34.4%	-0.3%	2.8
CN1c2ccsc2/C(=N/NC(=O)c2c(F)cccc2F)CS1(=O)=O	?	2.0	28.7%	45.0%[59 µM]	-27.4%	1.6
Cc1ccc2c(c1)C(c1ccccc1)N(C(=O)c1ccc(Br)o1)CC(=O)N2 (stereo not drawn)	?	6.1	-0.7%	39.8µM*	?	-10.9
